In PubChem BioAssay (Tox21):
Values joined by “and” are separate entries in the source; they are usually repeats but may differ in a detail not shown here. Identical values can stand only once. Results filed as inconclusive are left out. Active and inactive are the calls of the source. Calls come from the whole dose curve.

assay: qHTS assay to identify small molecule agonists of the endoplasmic reticulum stress response signaling pathway - cell viability counter screen (AID 1159517); conditions: ESRE-bla HeLa viability, CellTiter-Glo luminescence, 5 h; series mostly up to 61 µM; activity change, negative = cytotoxicity: at the top concentration; note: nearly all actives have a fitted effect of over 50% in size
From the text: U.S. Tox21 Program National Center for Advancing Translational Sciences [NCATS] NIH Chemical Genomics Center [NCGC] U.S. Environmental Protection Agency [EPA] National Institutes of Environmental Health Sciences [NIEHS] National Toxicology Program [NTP] U.S. Food and Drug Administration [FDA] Tox21 Assay Overview: Endoplasmic Reticulum (ER) plays an important role in cellular signaling, protein folding/maturation, stress response, lipid biosynthesis, calcium storage and release etc. Under stress conditions, proteins in ER misfold or unfold, and leading to the expression of ER stress responsive genes. ER stress has been associated with a variety of pathophysiological conditions such as cancer, inflammation, neurodegenerative diseases, diabetes, ischemic heart disease etc. To identify the compounds that induce ER stress response, an ER stress reporter cell line, CellSensor ESRE-bla HeLa (Life Technologies, Carlsbad, CA) containing a beta-lactamase reporter gene under control of the Endoplasmic reticulum Stress Response Element (ESRE) was used to screen Tox21 10K compound library. The cytotoxicity of the Tox21 compound library against the ESRE-bla HeLa cell line was tested in parallel by measuring cell viability using the CellTiter-Glo assay in the same wells.
Tox21 Assay Protocol Summary: ESRE-bla HeLa cells were dispensed at 1,500 cells/6 uL of assay medium per well into black wall/clear-bottom 1536-well plates using a Multidrop Combi (ThermoFisher Scientific, Waltham, MA) dispenser. After the assay plates were incubated at 37 C and 5% CO2 for an overnight, 23 nL of compounds dissolved in DMSO, positive controls or DMSO only was transferred to the assay plate by a Pintool station (Kalypsys, San Diego, CA). The assay plates were incubated at 37 C and 5% CO2 for 5 hr. One uL of LiveBLAzer B/G FRET substrate (Life Technologies) was added using a FRD (Flying Reagent Dispenser, Aurora Discovery, San Diego, CA) and the plates were incubated at room temperature for 2 hr. Fluorescence intensity (405 nm excitation, 460 nm and 530 nm emissions) was measured using an Envision plate reader (PerkinElmer, Shelton, CT). For cytotoxicity, 4 ul/well of CellTiter-Glo reagent was added into the assay plates using an FRD. After 30 min incubation at room temperature, the luminescence intensity was measured using a ViewLux plate reader (PerkinElmer).
% is set by controls: 0 for no effect and ±100 for the full control effect; potency is the fitted concentration of half-maximal effect.

Row | SMILES | activity change, negative = cytotoxicity | Potency
1 | O=CC=O | -22.2% [at 78.8 µM] (inactive) | 
2 | CN1CC[C@]23c4c5ccc(O)c4O[C@H]2[C@@H](O)CC[C@H]3[C@H]1C5 | -20.9% (inactive) | 
3 | CCCC[P+](CC)(CCCC)CCCC (tested in a mixture with another compound) | 3.05% [at 78.8 µM] (inactive) | 
4 | O=[N+]([O-])O[C@H]1CO[C@H]2[C@@H]1OC[C@H]2O[N+](=O)[O-] | -0.871% (inactive) | 
5 | CCCCCCCCCCCC[N+](C)(C)CCOc1ccccc1 |  | 15.5 µM (active) and 19 µM (active)
6 | O=C=NC1CCCCC1 | 4.67% (inactive) | 
7 | CCCC1CCCCN1 (stereo not given) | 13.4% (inactive) | 
8 | CN(C)C(=O)Nc1cccc(OC(=O)NC(C)(C)C)c1 | -9.18% (inactive) | 
9 | COc1cc(C[C@@H](C)N)c(OC)cc1Br | -3.5% [at 78.8 µM] (inactive) | 
10 | C=CCOC(=O)C(C)(C)OC(=O)c1cc(-n2c(=O)cc(C(F)(F)F)n(C)c2=O)ccc1Cl | 25.4% (inactive) | 
11 | NP(N)(=O)NC(=O)c1ccc(F)cc1 | -1.16% (inactive) | 
12 | Nc1c(Br)cc(Br)c2c1C(=O)c1ccccc1C2=O | -22.1% [at 28.5 µM] (inactive) | 
13 | Oc1cccc(Cl)c1 | 3.95% (inactive) | 
14 | CCC(=O)O[C@@H]1C=C2CCC3C(CCC4(C)C3CC[C@@H]4OC(=O)CC)C2CC1 (stereo not given in full) | -18.3% (inactive) | 
15 | FC(Cl)(Cl)C(F)(Cl)Cl | 19.6% [at 78.8 µM] (inactive) | 
16 | COC1CC(=C(c2cccs2)c2cccs2)C[N+](C)(C)C1 (stereo not given) | 6.06% (inactive) | 
17 | C[CH2][Hg][S]c1ccccc1C(=O)O |  | 6.74 µM (active)
18 | OCC1CO1 (stereo not given) |  | inactive
19 | CCN(C(C)=O)c1cccc(-c2ccnc3c(C#N)cnn23)c1 | 1.78% (inactive) | 
20 | CC(Oc1cc(Cl)c(Cl)cc1Cl)C(=O)O (stereo not given) | 16.9% (inactive) | 

Row | SMILES | activity change, negative = cytotoxicity | Potency
21 | ClCc1ccccc1Cl | 6.44% [at 78.8 µM] (inactive) | 
22 | CCNC(=O)NC(=O)/C(C#N)=N/OC | -25% (inactive) | 
23 | C[Si](Cn1cncn1)(c1ccc(F)cc1)c1ccc(F)cc1 | -9.94% (inactive) | 
24 | CCCCCCCCCCCCCCCl | 9.79% [at 78.8 µM] (inactive) | 
25 | CCC1(C2=NCCN2)Cc2ccccc2O1 (stereo not given) | -0.227% (inactive) | 
26 | C=CC(=O)NC(C)(C)CC(C)=O | -0.584% (inactive) | 
27 | Nc1cc(Cl)cc(C(=O)O)c1Cl |  | inactive
28 | Cc1ccc(N)c(C)c1 |  | inactive
29 | O=C(O)c1cc(Cl)ccc1Cl | -9.3% (inactive) | 
30 | Nc1ccccc1C(=O)OCC(O)CO (stereo not given) | 20.5% (inactive) | 
31 | C[C@H]1[C@@H]2Cc3ccc(O)cc3[C@@]1(C)CCN2C | 4.01% [at 216 µM] (inactive) | 
32 | O=C(Cc1ccccc1)c1ccccc1 | -8.85% (inactive) | 
33 | C=CCSSCC=C | -6.91% (inactive) | 
34 | O=C(CCl)CCl |  | 43.6 µM (active)
35 | O=[N+]([O-])/C=C/c1ccccc1 | -34.2% (inactive) | 
36 | CNC(=O)Oc1cccc(N=CN(C)C)c1 | 3.1% (inactive) | 
37 | CCOP(=S)(OCC)SCSc1cc(Cl)ccc1Cl | -3.36% (inactive) | 
38 | CCOC(C(=O)OCCN(C)C)(c1ccccc1)c1ccccc1 | -9.24% (inactive) | 
39 | CCOC(=O)C1OC1(C)c1ccccc1 (stereo not given) |  | inactive
40 | Cc1ccccc1 | -10.6% (inactive) | 
